ELG1 genotox – genotoxicity induction in ELG1-luciferase HEK293T cells | HEK293T ELG1-luciferase reporter, luminescence, 16 h | Potency, µM (top dose mostly 46 µM), for the others: at the top dose activity change, positive = activation, actives largely listed as activators | hit rate 1.3% among 330,000 | AID 504466; note: % of control where 0% means no effect; nearly all actives have a fitted effect of over 60% in size
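16 hr compound incubation (37 °C, 5% CO2) of HEK293T cells carrying luciferase-tagged ELG1; luciferase then measured by ONE-Glo luminescence after 30 min at RT.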
NPC1 prom act – activates the NPC1 promoter; Huh7 NPC1 promoter luciferase reporter, 24 h; Potency, µM (series often up to 9.22 µM), for the others: top-dose activation, usual class: activators; hit rate 2.4% among 320,000; AID 485313; note: % of control where 0% means no effect; nearly all actives have a fitted effect of over 60% in size
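Huh7 reporter cells (NPC1 promoter driving luciferase) are dosed with compound for 24 h at 37 °C, 5% CO2; luciferase detection reagent is then added and luminescence measured after 10 min at ambient temperature.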
SMN2 splice up – increases expression of the SMN2 splice variant; Potency, µM (top dose mostly 46.1 µM), for inactives: at the top dose activity change, positive = activation, most hits filed as activators; hit rate 2.8% among 210,000; HEK293 SMN2-luciferase splicing reporter, luminescence, 30-36 h; note: % of control where 0% means no effect; nearly all actives have a fitted effect of over 55% in size
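HEK293 cells carry an SMN2 […]–luciferase reporter in which exon 7 inclusion puts luciferase in frame. Cells were plated 10-12 h before compound addition, then incubated 30-36 h at 37C. ONE-Glo luminescence was read; sodium butyrate at 4.5 mM final served as control.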
FLuc modulator – inhibits or activates purified firefly luciferase, miR-21 counter-screen. hit rate 6.9% among 360,000. P08659. Potency, µM (highest dose often 57.5 µM), inactives show top-dose activity change, negative = inhibition, hits mostly inhibitors. purified FLuc, Km substrates, luminescence inhibition;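 note: plate controls were vehicle for no effect and reference inhibitor for full effect; nearly all actives have a fitted effect of over 55% in size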
Target sequence (P08659 whole entry, looked up): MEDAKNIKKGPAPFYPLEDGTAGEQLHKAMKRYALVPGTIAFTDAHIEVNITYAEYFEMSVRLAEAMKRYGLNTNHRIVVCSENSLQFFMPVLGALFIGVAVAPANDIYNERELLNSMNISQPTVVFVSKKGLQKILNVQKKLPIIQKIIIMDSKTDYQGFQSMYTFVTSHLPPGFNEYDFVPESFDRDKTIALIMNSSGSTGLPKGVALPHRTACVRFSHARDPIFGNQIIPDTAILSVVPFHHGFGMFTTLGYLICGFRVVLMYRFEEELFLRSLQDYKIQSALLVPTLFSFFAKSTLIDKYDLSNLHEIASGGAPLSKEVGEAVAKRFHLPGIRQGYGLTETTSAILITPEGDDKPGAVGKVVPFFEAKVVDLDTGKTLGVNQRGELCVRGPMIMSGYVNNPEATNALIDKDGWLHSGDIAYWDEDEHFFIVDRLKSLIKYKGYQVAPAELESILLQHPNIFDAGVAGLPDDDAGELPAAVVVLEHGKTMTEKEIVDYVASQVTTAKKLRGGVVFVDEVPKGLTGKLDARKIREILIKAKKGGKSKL
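Purified P. pyralis luciferase (10nM final) with 10uM D-luciferin and 10uM ATP (Km levels) in 50mM Tris acetate pH 7.5, 10mM Mg acetate, 0.01% Tween-20, 0.05% BSA; qHTS 6-point titration, ~60 µM downward; luminescence read.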
Rab9 prom act – activators of Rab9 promoter. Potency, µM (top dose mostly 9.22 µM), for the others: at the highest dose activation, negative = inhibition, actives largely listed as activators. AID 485297. hit rate 2.8% among 320,000. Huh7 Rab9 promoter-luciferase reporter, luminescence, 24 h; note: % of control where 0% means no effect; nearly all actives have a fitted effect of over 60% in size
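Promoter activation is measured as luciferase luminescence in Huh7 cells stably transfected with a Rab9 promoter–luciferase construct, following 24 h compound exposure at 37 °C and 10 min reagent incubation at ambient temperature.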
Starred values were filed as active, the others as inactive; ? = inconclusive; . = not tested or not shown; [ ] = another dose, or the depositor's remark. A selection: hits, their analogues and other compounds. The true share with any hit is near 7.5%. Calls come from the whole dose curve; as a rule, active = well fitted curve in the direction sought with a large enough effect; inconclusive = small, poorly fitted or top-dose-only effect, or another doubt; inactive = no such curve, though single readings can be large; an effect the other way counts as inactive or inconclusive. Potency is the fitted concentration of half-maximal effect.

SMILES | ELG1 genotox | NPC1 prom act | SMN2 splice up | FLuc modulator | Rab9 prom act
O=C1c2ccccc2S(=O)(=O)N1CC1CC(c2ccccc2)=NO1 (configuration not stated) | 4.1µM* | 3.2µM* | 14% | 6µM* | 1.4µM*
CCCC(=O)Nc1cnc(NC(=O)c2cccc(F)c2)cc1C | 0.46µM* | 0.45µM* | 2µM* | 9.5µM* | 0.63µM*
CC(C)(C)n1ncc2c(=O)n(CC(=O)OCc3ccccc3)cnc21 | ? | ? | 4% | 0.085µM* | 1.4µM*
CC1=CC(C)=Nc2ccc(C)cc2N1 | 7.1µM* | 8% | 1% | 15µM* | 9%
C/C=C\C(=O)Nc1cccc(C2=NOC3(C2)C[C@H](C(N)=O)N(C(=O)/C=C/CC)C3)c1 (some centres not stated) | 4% | -4% | . | 0% | -2%
O=C(/C=C/c1ccccc1)c1ccc(NC2=NCCCS2)cc1 | ? | ? | 20% | 4.3µM* | ?
O=C(CSc1nc2ncccc2[nH]1)Nc1ccc2c(c1)OCO2 | -4% | 1% | . | ? | -2%
O=C(Nc1ccc(CN2CCOCC2)cc1)c1ccc(-c2cccc([N+](=O)[O-])c2)o1 | -16% | -7% | . | ? | -3%
COc1ccccc1C(=O)Nc1cccc(NC(=O)c2ccccc2OC)n1 | 8% | 16% | . | ? | -1%
O=C(CCSc1ccc(Cl)cc1)N1CCN(c2ncccn2)CC1 | ? | ? | 8% | 19µM* | 25%
Cc1cccc(NC(=O)c2cnc3sccn3c2=O)c1C | 4.1µM* | ? | 5.6µM* | 2.7µM* | 1.1µM*
O=C(NCCc1ccc(Cl)cc1)c1ccc2nccnc2c1 | 16% | 2.2µM* | . | 11µM* | 4µM*
COC(=O)C1=C(O)/C(=C\c2ccc(CNC(=O)C(=O)Nc3ccc(C)cc3)o2)N=C1C | 8% | 1% | -20% | 6.7µM* | 0%
Cc1ccc(C(=O)NC(c2ccccc2)C(Cl)Cl)cc1 (configuration not stated) | 0% | 0% | -15% | 21µM* | -1%
COc1ccc(/C=C/c2cc(C(=O)O)c3ccccc3n2)cc1 | -15% | ? | . | 0.067µM* | ?
N/C(=N\N=C\c1ccc(O)c(O)c1)c1nonc1N | ? | ? | . | 15µM* | ?
CCN1CCN(c2c(S(=O)(=O)c3ccc(C)c(C)c3)cnc3ccc(F)cc23)CC1 | -7% | -1% | -3% | 1% | -2%
Cc1c(C(=O)Nc2nc(-c3ccc(F)cc3)ns2)oc2ccc(Br)cc12 | . | . | -8% | -2% | .
O=C(Nc1scc(-c2ccc(F)cc2)c1C(=O)O)c1ccco1 | ? | 26% | ? | 17µM* | 24%
FC(F)(F)c1ccccc1/C=N/N1CCN(Cc2ccccc2)CC1 | 17% | 23% | 11% | 19µM* | 25%
O=C(N/N=C/c1ccccn1)c1ccc(Cl)cc1 | 18µM* | ? | . | 8.5µM* | 3.2µM*
COc1cc(NS(=O)(=O)c2ccc(NC(=O)/C(=C\c3ccccc3OC)NC(=O)c3ccccc3)cc2)nc(OC)n1 | -4% | -1% | -4% | 1% | -4%
CS(=O)(=O)c1ccc2nc(NC(=O)c3ccco3)sc2c1 | ? | 2.8µM* | 7.9µM* | 4.8µM* | 1.6µM*
O=C(OCC1OC(n2ncc(=O)[nH]c2=O)C(OC(=O)c2ccccc2)C1OC(=O)c1ccccc1)c1ccccc1 (configuration not stated) | 1% | -3% | . | 8% | 0%
O=C(CN1C(=O)CCC1=O)c1ccc(-c2ccccc2)cc1 | 17% | 24% | 4µM* | ? | ?
SMILES | ELG1 genotox | NPC1 prom act | SMN2 splice up | FLuc modulator | Rab9 prom act
N#Cc1ccc(-c2csc(NC3=NCCCCC3)n2)cc1 | 14% | 13% | ? | ? | 24%
Cc1cc(C)c(S(=O)(=O)OC[C@H]2C=CC[C@@H](CCC[C@H]3O[C@H](C(=O)OC(C)C)CC[C@@H]3C)O2)c(C)c1 | . | . | 12% | . | .
Cc1ccsc1C(=O)NNC(=O)C1C2C=CC(C2)C1C(=O)O (configuration not stated) | ? | 3% | 7% | 24µM* | 8%
Cc1cc(C)cc(NC(=O)Nc2ccc(-n3ccc(C(F)(F)F)n3)cc2)c1 | -10% | ? | . | -11% | 2%
Cc1ccc(C)c(NC(=O)CSc2nc(=O)n(Cc3ccncc3)c3c2CCC3)c1 | . | . | . | -2% | .
CCOC(=O)C1CCCN(C(=O)c2cc(Nc3ccc(OC)cc3OC)nc3ccccc23)C1 (configuration not stated) | -8% | 10% | -3% | 9.5µM* | 10%
CCOC(=O)Nc1ccc(C(=O)/C=C/c2ccccc2)cc1 | 7% | 17% | . | 17µM* | -49%
O=C(CCCN1C(=O)CCC1=O)Nc1ccc2c(c1)OCO2 | 3% | -3% | -10% | -3%[2.3 µM] | 2%
Cc1ccc(-n2c(=O)c3c(c4cc(C)ccc4n3C)n(CC(=O)Nc3ccc(F)cc3)c2=O)cc1 | . | . | . | -2% | .
O=C(Cn1cc(C(F)(F)F)cc(Cl)c1=O)NC1CCS(=O)(=O)C1 (configuration not stated) | 3% | -2% | . | 0% | -1%
Cc1oc2cc3oc(=O)c(CCC(=O)NCCCC(=O)O)c(C)c3cc2c1C | 1% | -2% | . | ? | -2%
Cc1nc2cc(-c3ccc(Br)cc3)[nH]n2c(=O)c1Cl | 16µM* | ? | . | 9.5µM* | 2.5µM*
COC(=O)N/N=C\c1ccc(OC/C=C/c2ccccc2)cc1 | 8% | 7% | . | ? | 0%
N#C/C(=C\c1ccc(N2CCOCC2)o1)C(=O)NCC1CCCO1 (configuration not stated) | 1% | -36% | . | 0% | -28%
O=C(N/N=C/c1ccccc1Cl)c1n[nH]c2c1CCCC2 | 0.29µM* | 0.63µM* | 0.35µM* | 0.21µM* | ?
Cc1cc(C(=O)COC(=O)c2nc3nccc(C)n3n2)c(C)n1CC1CCCO1 (configuration not stated) | 2% | 8% | -21% | -16% | -6%
Oc1ccc(N=Nc2ccc3c(c2)OCCO3)c2ncccc12 | ? | -23% | . | 5.4µM* | -27%
Cc1ccc(CSc2ncc(Cl)c(C(=O)Nc3nnc(C)s3)n2)cc1 | . | . | -4% | 15µM* | .
Nc1ccccc1C(=O)NNC(=O)C(=O)/C=C(\O)c1ccccc1 | 15% | 17% | . | 13µM* | 21%
COc1ccccc1C(=O)NC(CCSC)C(=O)NCCCn1nc(C)cc1C (configuration not stated) | 1% | 0% | . | 0% | -2%
CCN(CC)CCCNC(=O)c1oc2c(c1C)-c1nn(Cc3ccc(Cl)cc3)cc1CC2 | . | . | . | -1% | .
Cc1nnc(SCc2ccc(C(=O)O)cc2)s1 | -1% | -1% | -8% | 2% | 18%
CSc1cccc2sc(NC(=O)C3=COCCO3)nc12 | 13% | 20% | . | -14% | 28%
Cc1cccc(CSc2ncc(Cl)c(C(=O)Nc3nnc(C)s3)n2)c1 | . | . | 2% | ? | .
O=C(O)COc1ccc2c(c1)O/C(=C\c1cccs1)C2=O | 1% | -5% | . | 1.9µM* | -1%
SMILES | ELG1 genotox | NPC1 prom act | SMN2 splice up | FLuc modulator | Rab9 prom act
CCc1ccc(-n2cccc2/C=C2/C(=N)N3C(=NC2=O)SN=C3S(C)(=O)=O)cc1 | 0% | -3% | -10% | 17µM* | 3%
Cc1ccc(N(Cc2ccccc2)C(=O)c2cc(S(=O)(=O)N3CCOCC3)ccc2F)cc1 | 0% | -2% | . | 19µM* | 1%
O=C(CSCCO)N1CCc2ccccc21 | 2% | -1% | 23% | 4% | -3%
COc1ccc(C(=O)NCCCn2nc(C)cc2C)cc1S(=O)(=O)N1CCOCC1 | 0% | -5% | . | -1% | 8%
COC(=O)c1ccccc1S(=O)(=O)N1CCc2nc(-c3ccc(OC)cc3C)c3c(c2C1)CO[C@@H](c1ccccc1)C3 | . | . | -6%[9.22 µM] | . | .
COc1ccccc1NC(=O)c1cnc(SCC(=O)NCCc2ccccc2)n(C)c1=O | 0% | -1% | . | -9% | 17%

Screening results: PubChem BioAssay, National Center for Advancing Translational Sciences (NCATS)
